Test results as given in publication PMC4336329 (PLoS ONE, 2015).
The whole screen tested about 310,000 compounds, of which about 2,200 (0.71%) showed an effect of 50% or more. Effects have a minus sign here. What follows is part of a selection rich in strong results, with near analogues and random picks from the rest.

Each molecule was assayed against human ether-à-go-go-related gene (hERG) potassium channel (human, UniProt Q12809) (assay: primary screen, population patch clamp on CHO cells stably expressing hERG; higher = less effect of the substance).
Sequence of human ether-à-go-go-related gene (hERG) potassium channel (Q12809 whole entry, looked up): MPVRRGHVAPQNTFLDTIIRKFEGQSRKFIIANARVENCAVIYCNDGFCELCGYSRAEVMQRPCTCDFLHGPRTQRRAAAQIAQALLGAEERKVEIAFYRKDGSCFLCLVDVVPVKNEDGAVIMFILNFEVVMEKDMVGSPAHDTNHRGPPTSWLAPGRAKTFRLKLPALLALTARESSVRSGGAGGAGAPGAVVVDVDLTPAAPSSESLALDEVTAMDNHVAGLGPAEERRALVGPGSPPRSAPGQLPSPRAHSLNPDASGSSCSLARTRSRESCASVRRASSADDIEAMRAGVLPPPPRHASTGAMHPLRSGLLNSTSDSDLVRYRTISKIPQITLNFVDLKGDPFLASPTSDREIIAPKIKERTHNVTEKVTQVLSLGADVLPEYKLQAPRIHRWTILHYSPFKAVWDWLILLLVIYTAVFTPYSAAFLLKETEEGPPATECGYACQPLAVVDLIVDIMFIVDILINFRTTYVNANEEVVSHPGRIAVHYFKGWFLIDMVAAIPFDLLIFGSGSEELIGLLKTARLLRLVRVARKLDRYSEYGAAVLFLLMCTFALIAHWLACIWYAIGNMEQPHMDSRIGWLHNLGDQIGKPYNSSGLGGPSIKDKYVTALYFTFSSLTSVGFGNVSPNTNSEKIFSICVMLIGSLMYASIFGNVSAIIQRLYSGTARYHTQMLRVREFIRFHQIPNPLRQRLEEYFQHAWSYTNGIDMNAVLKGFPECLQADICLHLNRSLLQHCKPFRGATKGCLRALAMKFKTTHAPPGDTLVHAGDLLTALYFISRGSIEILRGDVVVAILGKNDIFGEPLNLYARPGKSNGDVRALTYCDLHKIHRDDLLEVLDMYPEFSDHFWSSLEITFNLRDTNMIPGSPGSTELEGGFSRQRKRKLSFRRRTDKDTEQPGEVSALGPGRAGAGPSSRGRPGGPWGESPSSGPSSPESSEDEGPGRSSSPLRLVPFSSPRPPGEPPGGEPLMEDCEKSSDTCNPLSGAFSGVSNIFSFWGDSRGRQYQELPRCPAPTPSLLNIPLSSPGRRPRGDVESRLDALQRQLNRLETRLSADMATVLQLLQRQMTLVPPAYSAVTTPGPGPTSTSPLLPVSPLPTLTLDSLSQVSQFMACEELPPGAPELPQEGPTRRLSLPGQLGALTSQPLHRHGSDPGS

| SMILES | hERG current change (%, negative = inhibition) at 1uM [%] |
| --- | --- |
| O=C(N/C(=C/c1cccs1)C(=O)N1CCCC1)c1ccccc1 | 14.4 |
| Cc1ccc(OCCN2CCCC2)cc1.O=C(O)C(=O)O | 7.22 |
| CC1CCCC(NC(=O)CCCn2c(=S)[nH]c3ccccc3c2=O)C1C (stereo not shown) | 5.25 |
| c1ccc(-c2cnnc(-c3ccccn3)n2)cc1 | 4.98 |
| Cc1cc(-c2nn(-c3ccccc3F)cc2CN2CCC(O)CC2)c(C)s1 | -0.852 |
| CN1CCN(C(=S)SCC(=O)Nc2ccc(Cl)cc2C(=O)c2ccccc2)CC1 | -5.6 |
| CCN(CC1CCCO1)C(=O)c1cc(COc2ccccc2SC)on1 (stereo not shown) | -58.9 |
| CC(C)CNC1=CC(=O)CC(c2ccco2)C1 (stereo not shown) | 14.5 |
| CN(CC(=O)Nc1ccccc1Cl)C(=O)COC(=O)c1nc(Cl)c(Cl)c(Cl)c1Cl | 9.88 |
| CC12CCC(=O)N1C(C(=O)Nc1cccc(S(=O)(=O)N3CCCCCC3)c1)CS2 (stereo not shown) | -29.7 |
| CSCCC(NC(=O)c1ccccc1)C(=O)NC1CCCC1 (stereo not shown) | 4.81 |
| Cc1ccc(NC(=O)CN(C)C(=O)CSc2nc(C)cs2)cc1 | 3.7 |
| COc1ccc(OCc2cc(C(=O)NCC(C)(C)N3CCOCC3)no2)c(Cl)c1 | 0.582 |
| CN(C)c1ccc(CN(C(=O)/C=C/c2ccco2)C2CCS(=O)(=O)C2)cc1 (stereo not shown) | 11.7 |
| Cn1cnnc1SCC(=O)Nc1sc2c(c1C(N)=O)CCC2 | 13.3 |
| CCCCOc1ccc(CSc2nnc(C)n2N)cc1[N+](=O)[O-] | -2.42 |
| CCn1c(SCC(=O)NC2CCS(=O)(=O)C2)nnc1-c1ccccc1 (stereo not shown) | 6.72 |
| CCCCc1nn(-c2cc(Cl)ccc2OC)c2c1C(=O)CCC2 | 12.2 |
| O=C(c1ccc2c(c1)N(Cc1ccccc1)C(=O)CS2)N1CCOCC1 | 1.45 |
| COc1ccc2c(c1)C(=O)CC(c1ccc3c(c1)OCCO3)O2 (stereo not shown) | 16.1 |
| CCCCN(CCCC)c1ccc(C(=O)c2ccccc2C(=O)O)c(O)c1 | -50.5 |
| O=C(Nc1ccc(F)cc1)N1CCN(CCc2ccccc2)CC1 | -9.52 |

| SMILES | hERG current change (%, negative = inhibition) at 1uM [%] |
| --- | --- |
| COc1ccc(-c2nnn(Cc3nc(N)nc(N4CCOCC4)n3)n2)cc1OC | 3.65 |
| CCCOc1ccc(CSC2=NCCN2)cc1[N+](=O)[O-] | -53.5 |
| COc1ccccc1C(=O)Nn1c(C2CCC2)nc2ccccc2c1=O | 4.52 |
| CCCc1nc(NC(C)=O)c(C#N)c(-c2ccco2)c1CC | 0.0807 |
| O=C(CN1CCN(C(=O)N2CCCCC2)CC1)Nc1ccc(F)cc1 | -76.5 |
| CC(C)C[C@@H](C(=O)NC1CCN(Cc2ccccc2)CC1)N1C(=O)N2CCc3c([nH]c4ccccc34)[C@@]2(C)C1=O | -12.1 |
| CC(CC(=O)N1CCN(S(=O)(=O)c2ccc([N+](=O)[O-])cc2)CC1)c1ccccc1 (stereo not shown) | -50.3 |
| Cl.Clc1ccc(CN2C3=NCCCN3c3ccccc32)cc1Cl | -51.4 |
| O=C(Nc1ccccc1)N1CCCc2ccccc21 | -28.2 |
| O=C(COc1coc(CN2CCN(c3ccccc3)CC2)cc1=O)Nc1ccccc1 | 10.3 |
| COCCn1c(SCC(=O)Nc2ccc(OC)cc2)nnc1-c1ccoc1C | 12.2 |
| O=[N+]([O-])c1ccc(NC(=S)N/C(=N/CS(=O)(=O)c2ccccc2)c2ccccc2)cc1 | 11 |
| COc1ccc(CCNC(=O)C2CCN(Cc3nc(-c4ccccc4F)oc3C)CC2)cc1OC | -17.3 |
| O=C(NCCCn1ccnc1)/C(=C\c1ccc(Br)cc1)NC(=O)c1ccccc1F | -81.5 |
| CC(C)OC(=O)Cc1ccccc1 | 10.3 |
| CC(=O)c1c(N2CCN(c3ccccc3)CC2)nc(=S)n(-c2ccccc2)c1C | 2.93 |
| CN(C)CCCN(C(=O)COc1ccc(Cl)cc1)c1nc2ccc(F)cc2s1.Cl | 8.45 |
| OC(COc1ccc(F)cc1)CN1CCN(CC(O)COc2ccc(F)cc2)CC1 (stereo not shown) | -51.1 |
| CC(=O)c1cccc(Nc2cc(C)nc3c(C)cccc23)c1.Cl | -16.9 |
| O=S(=O)(c1ccc2nc(-c3ccccc3)[nH]c2c1)N1CCN(c2ccc(Cl)cc2)CC1 | 5.61 |
| CCn1nc(C)c(CN2CCC(C(=O)Nc3cccc(-c4cccc(F)c4)c3)CC2)c1C | -6.47 |
| CC(C)Oc1ccc(CN2CCC(n3nccc3NC(=O)c3cccnc3)CC2)cc1 | -52.6 |

| SMILES | hERG current change (%, negative = inhibition) at 1uM [%] |
| --- | --- |
| COCCNC(=S)NNC(=O)c1cc(C2CC2)nc2ccccc12 | 14.8 |
| CCN(CC(=O)Nc1ccccc1C(F)(F)F)C(=O)CCS(=O)(=O)c1ccc(Cl)cc1 | 9.68 |
| CCOC(=O)c1cc(-c2ccc(Cl)cc2)nc2c1c(C)nn2CCC#N | 10.9 |
| COc1ccc2c(c1)CC1(CN2C)C(=O)NC(=O)N(CCc2ccccc2)C1=O (stereo not shown) | -6.39 |
| O=C(CN1CCC(n2nnc3ccccc32)CC1)NCc1cccs1 | -47.3 |
| Cc1ccc(C(=O)N/C(=C/c2cccs2)C(=O)N2CCCCC2)cc1 | 10.6 |
| COc1ccc(C2c3ccc(O)cc3Oc3ncn(Cc4ccco4)c(=N)c32)cc1OC (stereo not shown) | -75.9 |
| COc1ccc(/C=C/c2cc(C(F)(F)F)on2)cc1 | 17.5 |
| COc1ccccc1C(=O)Nc1ccnn1C1CCN(Cc2csc(C(C)=O)c2)CC1 | -50.9 |
| O=C(Nc1ccon1)C1CCN(S(=O)(=O)c2cccs2)CC1 | -4.01 |
| CCCCOc1ccc(NC(=O)CN2CCN(Cc3ccccc3)CC2)cc1 | 1.72 |
| Cc1ccc(-c2csc(NC(=O)c3ccc(F)cc3)c2C(=O)O)cc1 | 16 |
| CN(CCNC(=O)c1ccc(CS(=O)(=O)c2ccc(Br)cc2)o1)CCc1ccccc1 | -42 |
| CCNC(=S)N1CCc2ccccc2C1 | 9.59 |
| COc1ccc(N2CCN(C(=O)c3ccc(N4CCCCS4(=O)=O)cc3)CC2)cc1 | 10.7 |
| CCN(CC(=O)NCc1ccc(F)cc1)Cc1nc2ccccc2c(=O)[nH]1 | -8.93 |
| O=c1ccc(-c2nc3ccccc3n2Cc2ccccc2Cl)c[nH]1 | 4.18 |
| Cc1cc(NC(=O)CCC(=O)N(Cc2cccnc2)C(C(=O)NC(C)(C)C)c2ccccc2Cl)no1 (stereo not shown) | 14.7 |
| O=C(NCCN1CCN(c2ccc([N+](=O)[O-])cc2)CC1)NCc1ccccc1 | -20.2 |
| CCOc1ccccc1NC(=O)C(NCCN(C)C)c1ccccc1.O=C(O)C(=O)O (stereo not shown) | -49.1 |
| COc1ccc(-c2cc(C3CCN(Cc4cccc(C(F)(F)F)c4)CC3)[nH]n2)cc1 | -13 |
| COCCNCCCOc1ccc(Br)cc1Cl.O=C(O)C(=O)O | 0.786 |

| SMILES | hERG current change (%, negative = inhibition) at 1uM [%] |
| --- | --- |
| CCN(C(=O)CSc1nc(N)cc(N)n1)C1CCS(=O)(=O)C1 (stereo not shown) | 7.31 |
| C/C(=N/OCO/N=C(\C)c1ccc(F)cc1F)c1ccc(F)cc1F | 21.9 |
| O=C(CSc1nnc(-c2ccccc2Br)o1)Nc1cccc2ccccc12 | 3.82 |
| N=c1c(C(=O)NC2CCCC2)cc2c(=O)n3ccccc3nc2n1C1CCCC1 | -89.1 |
| Cn1c(CCN2CCCC2)nc2cc(NS(=O)(=O)c3ccc(Cl)cc3)ccc21 | -62 |
| O=C(COc1ccccc1)N1CCN(C(=O)c2ccc([N+](=O)[O-])cc2)CC1 | -19 |
| CCC1(CC)NC(=O)N(CC(=O)OCC(=O)Nc2ccc(C(F)(F)F)cc2)C1=O | 2.71 |
| COCCCNC(=O)CCn1c(=O)c2ccccc2n(CC(=O)Nc2cc(Cl)ccc2C)c1=O | 2.79 |
| CC(=O)N1CCN(CC(=O)Nc2ccc([N+](=O)[O-])cc2Br)CC1 | -60.4 |
| CCOC(=O)N1CCN(Cc2nc(N)nc(Nc3ccc(C)cc3)n2)CC1 | -37 |
| Cc1cccc(NS(=O)(=O)c2cccc(C(=O)NCC3(N4CCCCC4)CCCCC3)c2)c1 | -45.1 |
| CCCCc1ccc(NC(=S)N2CCCC(C)C2)cc1 (stereo not shown) | 10.2 |
| COc1ccc(OC)c(/C=N/NC(=O)C(=O)N2CCCC2)c1 | 1.25 |
| CC1CCN(CCn2c(=S)[nH]c3ccccc3c2=O)CC1 | 1.9 |
| O=C(CSc1nnc(-c2cccnc2)n1-c1ccccc1)NCc1ccc2c(c1)OCO2 | -47.9 |
| CCOC(=O)CON1C(=O)C(C)(C)N(OCC(=O)OCC)C(=O)C1(C)C | 15.7 |
| O=C(Nc1ccnn1C1CCN(C2CCCC2)CC1)c1ccccc1Cl | 6.27 |
| CCCCn1c(SCC(=O)N2CCOCC2)nc2ccccc2c1=O | -39.4 |
| COc1ccccc1NC(=O)CN1CCN(CC(=O)Nc2ccc(F)cc2)CC1 | -87.4 |
| COc1ccccc1Nc1nc(N)nc(CN2CCc3ccccc3C2)n1 | -2.7 |
| c1csc(CN2CCN(Cc3cccs3)C2c2cccs2)c1 | 4.62 |
| S=C(N/N=C/c1cccc2ccccc12)Nc1cccc(Cl)c1 | 11.3 |
